# According to PubChem BioAssay AID1511 (Johns Hopkins Ion Channel Center, 2009):
# The whole screen tested about 310,000 compounds, of which about 1,600 (0.52%) were called active. The sample as a whole holds a higher share of actives than the screen did. Unmarked numbers belong to inactive results.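 The calls were made as follows: active = activation above the mean of controls blocked by dofetilide plus 5 SD; inactive = the rest.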
# Target: Voltage-gated inwardly rectifying potassium channel KCNH2 (Homo sapiens) (UniProt Q12809)
# Sequence (Q12809 whole entry, looked up): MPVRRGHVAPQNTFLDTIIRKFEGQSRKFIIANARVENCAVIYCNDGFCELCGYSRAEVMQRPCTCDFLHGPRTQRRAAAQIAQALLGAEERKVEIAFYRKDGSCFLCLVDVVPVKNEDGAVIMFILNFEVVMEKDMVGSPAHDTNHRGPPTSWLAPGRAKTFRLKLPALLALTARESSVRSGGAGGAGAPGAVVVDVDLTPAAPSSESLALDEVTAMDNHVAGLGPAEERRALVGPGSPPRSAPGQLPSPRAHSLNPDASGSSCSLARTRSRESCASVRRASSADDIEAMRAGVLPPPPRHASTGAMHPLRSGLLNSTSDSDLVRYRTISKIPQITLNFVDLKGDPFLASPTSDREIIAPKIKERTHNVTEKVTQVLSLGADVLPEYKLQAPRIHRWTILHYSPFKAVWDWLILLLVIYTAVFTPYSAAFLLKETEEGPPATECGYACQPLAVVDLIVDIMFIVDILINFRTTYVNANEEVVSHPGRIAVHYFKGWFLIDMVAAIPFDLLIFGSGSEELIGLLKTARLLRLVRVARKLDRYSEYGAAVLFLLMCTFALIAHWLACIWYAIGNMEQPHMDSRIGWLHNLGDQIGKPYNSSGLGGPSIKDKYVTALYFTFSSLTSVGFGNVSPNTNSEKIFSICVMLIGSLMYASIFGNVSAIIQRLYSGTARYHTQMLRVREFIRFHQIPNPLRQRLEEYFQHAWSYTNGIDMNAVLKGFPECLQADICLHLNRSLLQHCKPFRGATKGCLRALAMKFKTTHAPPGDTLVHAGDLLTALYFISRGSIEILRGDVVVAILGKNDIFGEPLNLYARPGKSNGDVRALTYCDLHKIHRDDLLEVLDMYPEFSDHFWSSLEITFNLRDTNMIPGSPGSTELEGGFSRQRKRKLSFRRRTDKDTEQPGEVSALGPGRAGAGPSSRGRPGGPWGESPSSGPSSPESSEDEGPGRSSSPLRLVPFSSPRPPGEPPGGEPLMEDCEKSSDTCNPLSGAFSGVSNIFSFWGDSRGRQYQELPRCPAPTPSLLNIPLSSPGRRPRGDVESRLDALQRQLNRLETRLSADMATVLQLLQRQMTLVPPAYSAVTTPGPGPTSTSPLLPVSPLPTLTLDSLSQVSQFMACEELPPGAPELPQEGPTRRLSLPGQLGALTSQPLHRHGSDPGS
# Assay: hERG rescue from dofetilide block, primary screen, cell-based, CHO-hERG, FluxOR thallium flux, dofetilide IC70 (AID 1511);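 also: thallium influx through hERG after potassium depolarization seen as dye fluorescence rise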
# Conditions: dofetilide IC70 present, at 10 µM, stronger effect = higher value
row,SMILES,"activation (rescue from dofetilide block), less the hit threshold"
1,CCN1CCCC1CNC(=O)Cn1cnc2ccc(S(=O)(=O)N3CCC(C)CC3)cc2c1=O (stereo unspecified),7.23% (active)
2,Cc1cc(O)c(C2(O)C(=O)Nc3ccccc32)cc1C (stereo unspecified),-4.06%
3,Clc1cccc(N=C2NN=C(c3ccc4c(c3)OCCO4)CS2)c1,-12.5%
4,CCOC(=O)/C=C/C(=O)OCC(=O)NC(c1ccccc1)c1ccccc1,-0.47%
5,Cc1cccc(C(=O)NC(=S)N(C)C2CCCCC2)c1,11.6% (active)
6,CCOC(=O)Cc1cc(=O)[nH]c(=O)[nH]1,-4%
7,CCCNC(=O)COc1coc(CN2CCN(Cc3ccccc3)CC2)cc1=O,-2.43%
8,CC1CCCN(C(=O)c2ccc3c(c2)C(=O)N(CCC2=CCCCC2)C3=O)C1 (stereo unspecified),-17.2%
9,CC(=O)Nc1ccc(NC(=O)CSc2nnnn2C2CCCCC2)cc1,-7.91%
10,FC(F)(F)c1ccnc(Oc2ccc(C3=NCCS3)cc2)c1,-5.42%
11,Nc1nnnn1/N=C/c1cccc(Br)c1,-0.31%
12,CC(C)C(C(=O)NCc1ccco1)N(CC1CCCO1)C(=O)CNS(=O)(=O)c1ccc(F)cc1 (stereo unspecified),0.16%
13,Brc1ccc(Nc2c3c(nc4ncnn24)CCC3)cc1,-14.2%
14,Cc1nn(-c2cc(Cl)ccc2N)c(=O)c2ccccc12,7.47% (active)
15,O=C(Cn1c(=O)sc2ccccc21)Nc1nc2c(s1)CCCC2,-3.68%
16,Cc1ccc(NC(=O)C(CC(=O)O)C2CCCO2)c(C)c1 (stereo unspecified),-3.96%
17,Cc1cc(O)c(C(=O)/C=C/c2c(F)c(F)c(F)c(F)c2F)c(=O)o1,-23.3%
18,COc1ccc2c(c1)OC(O)(C(F)(F)C(F)F)CC2=O (stereo unspecified),-2.37%
19,Oc1ccc(N=Nc2nccs2)c(O)c1,-0.07%
20,CS(=O)(=O)c1sc(C(=O)NC(=S)Nc2ccc(OC(F)(F)F)cc2)c2c1C=CCC2,6.46% (active)
21,CN(CCc1cn[nH]c1)C(=O)CC1C(=O)NCCN1Cc1cccc(Oc2ccccc2)c1 (stereo unspecified),-5.68%

row,SMILES,"activation (rescue from dofetilide block), less the hit threshold"
1,CS(=O)(=O)N(CC(=O)NC1CCCC1)Cc1ccc(F)cc1,1.73%
2,Cc1cccc(NC(=O)c2ccc([N+](=O)[O-])o2)c1,-12.5%
3,CCCCCN1CC(O)=C(c2nc(-c3ccc(Cl)cc3)cs2)C1=N,-8.57%
4,COc1ccc(S(=O)(=O)NCC(c2ccco2)N2CCOCC2)cc1 (stereo unspecified),-10.9%
5,CN(C)c1nc(=Nc2cccc(Cl)c2)ss1,40.5% (active)
6,CCCC(C(=O)N1CCOCC1)N1C(=O)C2C3C=CC(C3)C2C1=O (stereo unspecified),4.64% (active)
7,CCc1nc2sc3c(Cl)ncnc3c2c2c1CCCC2,-13.4%
8,O=C(O)c1cccc(N2C(=O)Nc3ccccc3N2O)c1,5.69% (active)
9,N#Cc1c(NC(=O)CSc2nc3ccccc3c(=O)n2Cc2ccco2)sc2c1CCCC2,-16.4%
10,CC1CC(C)CN(C(=O)CSc2ccsc2[N+](=O)[O-])C1 (stereo unspecified),-2.19%
11,Cc1nc(N2CCOCC2)sc1C(=O)NN,4.6% (active)
12,CCc1ccc(NC(=O)C(=O)NNC(=O)c2cccs2)cc1,46.7% (active)
13,c1ccc(NCc2cccc3ccccc23)nc1,-3.89%
14,CC1(OC(=O)C2CCCC2)C(=O)C=C2C=C(c3ccc(C#N)cc3)OC=C2C1=O (stereo unspecified),7.34% (active)
15,Cc1cc(Br)ccc1NC(=S)NC1CCCC1,-9.68%
16,COc1ccc(S(=O)(=O)N2CCOC2CNC(=O)C(=O)NCc2ccncc2)cc1OC (stereo unspecified),-6.76%
17,Cc1cccc(-c2nc3ccccc3c(=O)n2NC(=O)Cc2ccc(Cl)cc2)c1,-2.81%
18,Cc1cc(C)cc(NC(=O)NC2CCCCCCC2)c1,-9%
19,COc1cc(S(=O)(=O)N2CCOCC2)ccc1NC(=O)COc1ccc(N(C)S(=O)(=O)c2ccc(C)cc2)cc1,-22.3%
20,O=C(O)CN(Cc1ccco1)S(=O)(=O)c1ccc(F)cc1,-6.3%
21,N#Cc1c(N)nc2c(c1N)CC(C(F)(F)F)O2 (stereo unspecified),-1.93%

row,SMILES,"activation (rescue from dofetilide block), less the hit threshold"
1,COCCCn1c(Cc2csc(Nc3cccc(Cl)c3)n2)nnc1SCC(=O)OC1CCCCC1,-9.88%
2,O=C1CC(c2cccc(F)c2)C2=C(CCCC2=O)N1 (stereo unspecified),-5.36%
3,CC(=O)N1CCN(S(=O)(=O)c2ccc(C)c([N+](=O)[O-])c2)C1C(C)C (stereo unspecified),-8.18%
4,Cc1cc(OCCN2CCCC2)cc(C(C)C)c1,-6.59%
5,CCC(C(=O)N1CCOCC1)n1c(C(=O)OC)cc2occc21 (stereo unspecified),-6.73%
6,O=C(COC(=O)c1ccco1)NCc1ccc(Cl)cc1,-0.71%
7,CCOC(=O)CSC1=N/C(=C/c2ccc(-n3cncn3)cc2)C(=O)N1C(C)=O,-12%
8,CCCCCC1CCC(c2nnc(SCC(C)=O)o2)CC1 (stereo unspecified),5.95% (active)
9,Oc1ccc2ccccc2c1N=Nc1nccs1,29.7% (active)
10,Cc1ccc(C(=O)NC(=S)Nc2ccccc2C)cc1,-5.4%
11,CCOC(=O)CC(=O)CSc1nc(-c2ccccc2)cc(-c2ccc(Cl)cc2)c1C#N,-4.82%
12,O=C1CCCc2c1nc(-c1cccc(Cl)c1)n2O,-10.5%
13,Cn1c(CC(=O)Nc2ccc(F)cc2)nnc1SCC(=O)NC1CCCCC1,-1.47%
14,N#Cc1c(-c2ccccc2)cc(-c2ccccc2)nc1SCC(=O)O,-12.9%
15,Cc1cc(Cl)ccc1NNC(=O)c1snnc1C,-9.34%
16,O=C1c2ccccc2C(=O)N1Cc1cc(-c2ccccc2Cl)no1,11.4% (active)
17,COc1ccc(-c2cn(-c3ccc(OC)cc3)c(=S)[nH]2)cc1,-3.47%
18,O=C(/C=C/c1ccco1)NC(=S)N1CCCCC1,-8.68%
19,COc1ccc(OC)c(C2C3=C(N=c4s/c(=C\c5cccc(O)c5)c(=O)n42)c2ccccc2CC3)c1 (stereo unspecified),-0.7%
